According to PubChem BioAssay (NCI):
Compounds without any hit were thinned out: in the full panel of roughly 83,000, 20% have a hit.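 Treatment: one concentration, 48 hours, 96-well format. Scoring: percent growth, with anything below 10 considered active.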 Activity calls are given as the source filed them.

What follows are compounds tested on NCI-H322M lung (assay: NCI-60 one-dose screen, 48 h (100 = growth as untreated, 0 = no growth, -100 = all killed)). Settings: 10 µM unless noted.
`COc1ccc(C2C(C#N)=C(/N=C/c3ccc(Cl)cc3)Oc3c2sc2c(C)cccc32)cc1` (stereo not given) was tested, and the growth was 44.2% (inactive).
In the case of `CN1CC[C@@H]2[C@@]3(C)CC[C@H](O)C(C)(C)[C@@H]3CC[C@@]2(C)[C@]2(C)CC[C@@]3(CO)CCC(C)(C)C[C@@H]3C12` (stereo not given in full), the growth is reported as 98.8% (inactive).
`Clc1ccc2c(N/N=C/c3c[nH]c4ccccc34)ccnc2c1` was tested, and the growth was -89.9% (active).
For `O=c1c2cc(-c3ccc(F)cc3F)ccc2n(Nc2ccccc2)c(=O)n1-c1cccc(C(F)(F)F)c1`, the growth was 7.15% (active).
In the case of `NC1[C@H]2CN(c3cnc(C(=O)Nc4cc(F)cc5cccnc45)cn3)C[C@@H]12` (stereo not given in full), the growth is reported as 6.79% (active).
In the case of `CCOC(=O)c1cccc(NC2=C(Cl)C(=O)c3nc(C)ccc3C2=O)c1`, the growth is reported as 104% (inactive).
In the case of `O=C(CSc1nnc(-c2cccs2)n1-c1ccccc1)Nc1ccccc1`, the growth is reported as 84% (inactive).
With `CCc1cc2c(cc1Cl)nc1c(=O)[nH]c(=O)nc-1n2CCOCC(C)C` the growth was 54.9% (inactive).
In the case of `Cc1csc(/N=C(N)/N=C(\N)c2cccc(C#N)c2)n1`, the growth is reported as 96.6% (inactive).
With `Clc1ccc(CSc2nnc(-c3ccc(Cl)cc3)n2-c2ccccc2)cc1` the growth was 92.7% (inactive).
With `C#Cc1nc(C(=O)NCCCCCCC(=O)NO)cs1` the growth was 29.4% (inactive).
`CCCNNC(=O)c1ccc(-c2ccc(NC(=O)CCCCCCC(=O)N[C@H](C(=O)N3C[C@H](O)C[C@H]3C(=O)N[C@@H](C)c3ccc(-c4scnc4C)cc3)C(C)(C)C)cc2)cc1` was tested, and the growth was 34.7% (inactive).
With `CN1CCN(c2ccc(Nc3nc(NCCNC(=O)c4ccccc4)c4sccc4n3)cc2)CC1` the growth was 85.2% (inactive).
For `COc1cc2c3c(cc4c5c(ccc4c3c1OC)OCO5)N(CCN(C)C)C2=O`, the growth was 0.11% (active).
In the case of `N#Cc1c(-c2cccs2)cc(-c2cnccn2)nc1SCC(=O)N/N=C/c1ccc(Cl)cc1`, the growth is reported as 99.3% (inactive).
For `COC(=O)c1cccc(NC2=CC(=O)C(C)=C(C)C2=O)c1`, the growth was 104% (inactive).
For `C#Cc1nc(/C=C/CCCCCCC(=O)NO)cs1`, the growth was 85.2% (inactive).
`CC(=O)Nc1nc(C)c(-c2csc(Nc3ccccc3)n2)s1` was tested, and the growth was 27.6% (inactive).
In the case of `CC1=C(C)C(=O)C(Nc2ccc3c(c2)OCO3)=C(Br)C1=O`, the growth is reported as 96.5% (inactive).
`N#Cc1cccc(-c2cc(-c3ccc4c(c3)OCCO4)[nH]n2)c1` was tested, and the growth was 54.8% (inactive).
For `COc1ccc2c(c1)c(-c1nc(N)nnc1-c1c[nH]c3ccccc13)cn2C`, the growth was 57.3% (inactive).
With `CC1(C)CC[C@]23CC[C@]4(C)[C@H](CC[C@@H]5[C@@]6(C)CC[C@H](N)C(C)(C)[C@@H]6CC[C@]54C)[C@H]2[C@H]1OC3` the growth was 93.6% (inactive).
In the case of `Fc1cccc(Cl)c1/C=N/Nc1nc(N/N=C/c2c(F)cccc2Cl)nc(N2CCCCC2)n1`, the growth is reported as 35.8% (inactive).
In the case of `Cc1ccccc1N1CCN(C2=C(Cl)C(=O)c3ncccc3C2=O)CC1`, the growth is reported as 89.9% (inactive).
With `CC(=O)OC[C@@]12Oc3c(cccc3-c3ccc(O)c4c3O[C@]3(COC(C)=O)C(=C4O)C(=O)C[C@H](C)[C@@H]3OC(C)=O)C(O)=C1C(=O)C[C@H](C)[C@@H]2OC(C)=O` the growth was 33.1% (inactive).
With `COc1ccc(CC(C)=C(c2ccc(OCCN3CCCC3)cc2)c2ccc(OCCN3CCCC3)cc2)cc1` the growth was -75.7% (active).
With `CNC(=O)c1cc(N2CCc3cc(NC(=O)Nc4ccc(N5CCOCC5)c(C(F)(F)F)c4)ccc32)ccn1` the growth was 56.2% (inactive).
`CN(C)CC(=O)Nc1nc(-c2cccc(NS(=O)(=O)c3cccc4c(N(C)C)cccc34)c2)cs1` was tested, and the growth was 96.2% (inactive).
With `NCCNC(=O)c1cccc(COc2ccccc2NC(=O)c2cc(Cl)c(Cl)[nH]2)c1` the growth was 102% (inactive).
In the case of `COc1cccc2c1C=CC1(O2)Oc2cccc(OC)c2C=C1C` (stereo not given), the growth is reported as 46.1% (inactive).
For `COc1ccc(-c2c(C(N)=O)c(N)n(Cc3nc4ccccc4[nH]3)c(=O)c2C#N)c(OC)c1`, the growth was 97.3% (inactive).
`NC1C2CCC1CN(c1cnc(C(=O)Nc3cc(F)cc4cccnc34)cn1)C2` (stereo not given) was tested, and the growth was 84.3% (inactive).
`COc1ccc2c(c1)c(-c1nnc(N)nc1-c1c[nH]c3ccc(F)cc13)cn2C` was tested, and the growth was 87% (inactive).
With `COc1ccc([C@H]2C(=O)N(c3cc(OC)c(OC)c(OC)c3)[C@@H]2c2ccc(OC)c(O)c2)cc1` the growth was 43.3% (inactive).
`CCOC(=O)c1cnc2c(-c3ccc(Cl)c(Cl)c3)cnn2c1` was tested, and the growth was 90.8% (inactive).
`Oc1[nH]c2ccc(Cl)cc2c1N=Nc1nc(N=Nc2c(O)[nH]c3ccc(Cl)cc23)nc(N2CCOCC2)n1` was tested, and the growth was 78.1% (inactive).
For `CCC1=Cc2c(OC)cccc2OC12C=Cc1c(OC)cccc1O2` (stereo not given), the growth was 43.9% (inactive).
In the case of `CCCC/C(=C\c1ccc(O)c(O)c1)C(=O)NC(Cc1ccccc1)C(=O)C(=O)NCCc1ccc(OC)cc1` (stereo not given), the growth is reported as 100% (inactive).
For `CC/C(=C(/c1ccc(Cl)cc1)c1ccc(OCCN)cc1)c1ccccc1`, the growth was 108% (inactive).
`Cc1ccc(S(=O)(=O)c2nc(-c3ccc(F)cc3)oc2S(C)(=O)=O)cc1` was tested, and the growth was 95.9% (inactive).
